Assay outcomes from PubChem BioAssay.
Sampled rows, rich in hits. Any-hit rate of the full collection: about 1.6%.
MLLE-PAM2 inh: inhibitors of microRNA-mediated deadenylation, human PABP1 MLLE binding | GST-MLLE / FITC-PAM2 fluorescence polarization | inhibition, % at 20 µM | hit rate 0.36% among 360,000; in the data active means inhibition above about 35%, passing the limit was not always enough;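 further: plate controls were DMSO wells with GST-MLLE for no effect and wells lacking GST-MLLE protein for full effect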
Target sequence (P11940 whole entry, looked up): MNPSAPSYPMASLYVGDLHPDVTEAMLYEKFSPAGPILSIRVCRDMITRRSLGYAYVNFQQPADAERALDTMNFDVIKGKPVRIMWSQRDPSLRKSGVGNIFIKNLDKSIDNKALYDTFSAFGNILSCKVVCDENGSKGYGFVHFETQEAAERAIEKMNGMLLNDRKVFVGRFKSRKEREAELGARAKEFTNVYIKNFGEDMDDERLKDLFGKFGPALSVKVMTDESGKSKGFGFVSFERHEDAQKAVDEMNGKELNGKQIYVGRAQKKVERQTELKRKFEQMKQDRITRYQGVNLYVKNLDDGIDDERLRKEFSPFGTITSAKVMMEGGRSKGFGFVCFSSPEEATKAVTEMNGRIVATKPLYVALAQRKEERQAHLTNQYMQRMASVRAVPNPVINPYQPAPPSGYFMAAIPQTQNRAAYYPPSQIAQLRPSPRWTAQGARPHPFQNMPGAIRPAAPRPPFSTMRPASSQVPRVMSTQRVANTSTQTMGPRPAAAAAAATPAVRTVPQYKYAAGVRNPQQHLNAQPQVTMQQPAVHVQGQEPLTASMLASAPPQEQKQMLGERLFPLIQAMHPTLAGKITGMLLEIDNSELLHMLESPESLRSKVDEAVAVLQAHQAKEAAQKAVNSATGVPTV
eIF4E 4G PPI: eIF4E/eIF4G interaction inhibition in translation initiation; P63073+Q04637; AID 782; hit rate 0.37% among 220,000; inhibition, % at 21.7 µM; TR-FRET eIF4E-eIF4GI(517-606) binding, 2 h;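 active means inhibition above about 30%, limit read from the data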;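 further: 0% = full FRET control wells and 100% = background wells lacking eIF4GI fragment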
PERK inh: inhibitors of human PERK kinase; CHO PERK-DD fusion, SEAP luminescence translation reporter; inhibition, % at 5.6 µM; hit rate 0.17% among 220,000; AID 1416;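 active means inhibition above the mean inhibition of all tested compounds plus 3 SD, set separately per screening campaign, cut at about 2.9% in these data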;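 further: PERK kinase domain activated by AP20187 dimerizer at 100 nM; 0% = DMSO with dimerizer and 100% = rapamycin at 8.4 µM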
eIF4H FP inh: inhibitors of RNA binding by human eIF4H | eIF4H fluorescence polarization binding assay | hit rate 0.94% among 290,000 | Q15056 | inhibition, % at 35 µM;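 further: calls also rest on retests at 20 µM and on dose response follow-up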
PABP FP inh: PABP-poly(A) binding inhibition; P11940; PABP-poly(A) RNA binding, fluorescence polarization; inhibition, % at 35 µM; hit rate 1% among 290,000; AID 2014;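 further: calls also rest on retests at 20 µM and on dose response follow-up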
Active calls of the source: *; ? = inconclusive; . = not tested or not shown; + = active, no number; [ ] = dose if it differs, or a comment. Unless noted, how the calls were made is not given here.

SMILES	MLLE-PAM2 inh	eIF4E 4G PPI	PERK inh	eIF4H FP inh	PABP FP inh
COc1cc2c(ccc3cc(OC)c(OC)c(O)c32)cc1O	8.7	24.1	.	73.9*	85.5*
COc1ccc(/C=C2\SC(=O)N(CC(=O)NCCC(C)C)C2=O)cc1OC	17.9	-3.0	0.9	-10.0	1.6
COc1ccc(C(=O)NC(=S)Nc2nc(C)c(C(=O)N(C)C)s2)cc1	44.5*	1.5	0.6	6.4	15.5
O=C(/C=N/O)Nc1ccc(F)cc1	2.0	53.1*	0.5	-11.6	-4.1
CCOC(=O)c1ccc(N2Cc3ccccc3C2=NC(=O)c2cccs2)cc1	0.6	-6.6	0.4	-5.2	13.1
O=C1c2ccccc2C(=O)N1c1cccc2cccnc12	10.8	-3.5	1.1	64.5*	-7.4
COc1cc(C(=O)OCC(=O)Nc2ccc(F)cc2F)cc(OC)c1OC	-3.3	-1.4	-0.5	72.3*	83.5*
COC(=O)C1=C(NC(=O)c2ccc(Br)cc2)CCS1	22.0	-0.9	1.6	4.7	42.3
CC1(C2CCCC2)NC(=O)NC1=O (stereo not drawn)	5.7	.	.	.	.
CC(=O)c1ccc(N/N=C2/CCCNC2=O)cc1	-0.3	3.9	4.0*	-0.3	-1.8
Cc1cc(N2CCCC2)c(F)cc1/C=C\[N+](=O)[O-]	-113.0	1.1	0.7	58.4	0.6*
N#CCSc1nc2cc(C(=O)N3CCCC3)ccc2c(=O)n1Cc1ccccc1	10.0	8.8	-0.6	-7.5	10.2
CC(C)CNc1nc(=S)nc(N(C)C)[nH]1	43.1*	4.6	1.5	-12.4	-3.1
CCOC(=O)c1nn(C)c(=S)n(C)c1=O	16.7	.	.	.	.
O=C(Nc1ccc(S(=O)(=O)Nc2nccs2)cc1)c1ccc(F)c(S(=O)(=O)N2CCOCC2)c1	-53.7	-1.8	0.6	52.3*	-3.1
O=C(Nc1ccc(F)cc1)c1ccc2c(=O)n3c(nc2c1)CCCCC3	-6.6	.	.	-2.6	-11.6
CCOC(=O)CN(C(=O)c1snc(C(N)=O)c1N)C(C(=O)NCCC(C)C)c1ccc(C)cc1 (stereo not drawn)	-7.9	.	.	.	.
NC(=O)Cc1ccc(C(=O)c2ccc(Cl)cc2)s1	-9.2	4.6	0.2	2.8	-7.9
C=CCc1cccc2cc(C(=O)N3CCN(c4ccccn4)CC3)c(=O)oc12	-11.8	1.5	0.3	-1.7	-1.7
COc1cc2cc(CN(Cc3nnnn3Cc3ccccc3)CC3CCCO3)c(=O)[nH]c2cc1OC (stereo not drawn)	16.7	3.8	-0.8	53.6*	68.3*
O=C1NN(c2ccccc2)C(=O)/C1=C\c1ccc(-c2cc([N+](=O)[O-])ccc2O)o1	-16.1	13.0	0.7	92.0*	17.9*
CCOc1ccc(NC(=S)NCCCN2CCOCC2)cc1	4.4	4.7	1.2	-8.0	-15.4
COc1ccc2cc(C3(C)NC(=O)NC3=O)ccc2c1 (stereo not drawn)	-0.2	0.4	1.0	-2.1	2.9
O=S(=O)(NN=C1CCCCCC1)c1ccc(Cl)cc1	-3.2	.	.	-7.2	-3.0
COc1cccc(CNC(=O)CCC2CCCN(C(=O)c3cccc4c(C)c(C)[nH]c34)C2)c1 (stereo not drawn)	7.8	3.0	-0.3	66.5*	+
SMILES	MLLE-PAM2 inh	eIF4E 4G PPI	PERK inh	eIF4H FP inh	PABP FP inh
NC(=O)NOCc1c(F)cccc1Cl	-5.3	1.0	2.0	5.6	53.6*
COc1cccc(C(=O)NC2=NCCS2)c1OC	40.0*	-4.1	-0.1	-8.7	1.9
CC[n+]1ccc(C)c2cc(S(=O)C(F)(F)F)ccc21 (stereo not drawn)	19.9	-6.9	-0.9	?	73.0*
Cc1ccc(Nc2nc(N)[nH]c(=O)c2N=O)cc1	20.5	-1.8	0.7	?	38.7*
COCCNC(=O)/C(C#N)=C/c1cc(C)n(-c2ccc(C)cc2)c1C	-4.2	-2.7	0.2	13.3	9.5
CC(C)NCC(=O)Nc1c2c(nc3ccccc13)CCC2	3.2	31.0*	-0.3	16.3	7.6
COc1ccc(Cl)cc1N1CC(C(=O)Nc2nccs2)CC1=O (stereo not drawn)	9.5	3.9	-0.1	9.5	6.5
Cc1ccc([N+](=O)[O-])cc1NC(=O)Cc1cccs1	-14.0	37.0*	1.4	37.4	-8.7
CCc1ccc(/C=C2\Oc3c(ccc(O)c3CN3CCN(CCO)CC3)C2=O)cc1	-12.0	72.3*	-1.2	?	?
COc1cc(C(CC(=O)N2CCCC2)c2c(OC)cc(OC)c3c(-c4ccccc4)cc(=O)oc23)cc(OC)c1OC (stereo not drawn)	-3.3	3.7	.	78.2*	53.4*
O=C1/C(=C/C=C/c2ccco2)SC(=S)N1c1ccc(O)cc1	-45.8	36.6*	0.8	80.5*	76.6*
O=C(c1cccn2c(=O)c3cc(Cl)ccc3nc12)N1CCN(Cc2ccc3c(c2)OCO3)CC1	5.0	46.1*[fluorescence artefact?]	-0.9	-5.0	11.4
COC(=O)NC1CSCC1OC(=O)c1ccc(Br)cc1 (stereo not drawn)	5.6	0.7	0.5	1.4	1.5
Cc1cc(C)cc(NS(=O)(=O)c2cnc(Cl)c(Cl)c2)c1	14.9	-1.8	1.1	3.9	-3.6
COc1ccc(S(=O)(=O)N2CCC(C(=O)NCc3cccc(OC)c3)CC2)cc1	11.6	47.5*	-0.6	-5.1	-6.9
Cc1ccc2c(c1)S/C(=C/c1ccc[n+](C)c1)N2CCO	-119.0	1.0	1.5	1.5	-5.3
O=C1CSC(=S)N1c1ccccc1	5.0	.	.	.	.
CCN(CC)c1ccc(-c2c(C#N)c(N)nc(OC)c2C#N)cc1	-7.6	-24.9	-0.8	60.4*	71.9*
COc1ccccc1OCCCn1c(C)c(C#N)c2ccccc21	-3.3	1.9	-0.9	-5.6	-3.8
O=C(CNC(=O)c1ccccc1F)N/N=C/c1cc(Br)ccc1OC(=O)/C=C/c1ccco1	-21.3	-1.3	-0.3	83.7*	-5.5
Nc1nnc(SC2CC(=O)N(c3ccccc3)C2=O)s1 (stereo not drawn)	42.0*	.	0.4	1.5	-7.7
CN1CCN(C(=O)CCNC(=O)Cn2ccc3ccccc3c2=O)CC1	9.9	2.4	0.7	3.7	-0.2
CC(Nc1cc(N2CCN(S(=O)(=O)N(C)C)CC2)ccc1[N+](=O)[O-])c1ccccc1 (stereo not drawn)	3.9	1.1	-0.3	76.6*	+
CCCn1c(SCC(=O)N2CCCC(C)C2)nnc1-c1cccnc1 (stereo not drawn)	-5.0	-0.9	-0.1	-13.4	7.5
Cc1ccc2cc3c(NC(=O)c4ccco4)nn(C)c3nc2c1	0.4	1.4	-1.9	-3.4	-1.1
SMILES	MLLE-PAM2 inh	eIF4E 4G PPI	PERK inh	eIF4H FP inh	PABP FP inh
Cc1ccc(S(=O)(=O)CCC(=O)NC2CCCCC2)cc1	-53.0	.	.	.	.
CC(=O)Nc1cc(-c2ccc(C(=O)N3CCOCC3)cc2)cn2c(-c3ccccc3)cnc12	-0.6	.	.	.	.
COc1c(S(=O)(=O)NCCCN2CCOCC2)ccc(Cl)c1Cl	44.6*	86.2*	-0.3	-0.6	3.2
CCCCNC(=O)COC(=O)c1c2c(nc3ccccc13)CCC2	-16.8	.	.	67.6*	18.2*
Cc1cc(N)ccc1-n1c(C)ccc1C	1.9	-4.9	0.2	12.6	14.5
COCCNC(=O)c1ccc(-n2c(SCc3ccncc3)nc3ccccc3c2=O)cc1	2.4	1.9	-0.9	+	71.3*
COc1ccc(/C=C(/CC(=O)NCc2ccc(Cl)cc2)c2nc3ccccc3s2)cc1	-9.4	-0.7	-0.5	+	72.3
CCOC(=O)c1ccc(S(=O)(=O)NNC(=O)c2cccc(N(C)C)c2)cc1	-15.9	3.3	0.0	14.5	-5.6
O=C(N/N=C\c1cc(Br)c(Br)o1)c1cncc(Br)c1	10.6	-4.4	0.7	-7.0	-2.4
Cc1cc(Cl)ccc1N=c1ssnc1Cl	17.7	47.6*	1.3	-0.2	6.0
CCc1nc(N)c(C#N)c(-c2cccnc2)c1C	7.2	1.9	0.2	2.8	-9.7
O=C1C2C3C=CC(C2C(=O)N1c1nccs1)C1C(=O)N(c2nccs2)C(=O)C31 (stereo not drawn)	7.9	-5.3	1.0	9.4	-0.1
